Legend:
Assay in all cases: DAPPL (digital affinity profiling via proximity ligation, sequencing); 10 mM Tris-HCl pH 7.5, 50 mM NaCl, 1 mM DTT, 4% glycerol, room temperature, 30 min; GST-TFs on glutathione beads, 16-mer random dsDNA library, 0.1% formaldehyde crosslink after washing; high values mean tight binding
Details in all cases: protein: recombinant; tags: N-terminal GST; dsDNA, one strand shown
ELK1 = target: T1, ELK1 (Homo sapiens, UniProt P19419 1-428)
T1 sequence: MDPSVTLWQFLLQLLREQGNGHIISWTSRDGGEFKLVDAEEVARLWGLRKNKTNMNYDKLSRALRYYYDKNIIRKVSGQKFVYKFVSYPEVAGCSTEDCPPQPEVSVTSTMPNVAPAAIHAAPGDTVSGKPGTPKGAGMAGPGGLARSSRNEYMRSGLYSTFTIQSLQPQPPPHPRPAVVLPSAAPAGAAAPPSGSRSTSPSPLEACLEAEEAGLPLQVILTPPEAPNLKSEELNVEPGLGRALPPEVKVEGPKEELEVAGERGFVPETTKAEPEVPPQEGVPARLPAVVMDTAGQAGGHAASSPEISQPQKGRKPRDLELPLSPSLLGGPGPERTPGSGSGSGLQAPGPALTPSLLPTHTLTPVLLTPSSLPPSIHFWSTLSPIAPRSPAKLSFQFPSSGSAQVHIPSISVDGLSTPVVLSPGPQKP
Summary of the method: (§1)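 GST fusions of human transcription factors were expressed in yeast and captured with glutathione beads. Once given DNA barcodes and pooled alongside a tag-only sample, they were incubated for 30 min at room temperature with 200 nmole of a random double-stranded 16-mer DNA library in Tris/NaCl/DTT/glycerol buffer, then washed, crosslinked (0.1% formaldehyde), proximity-ligated, PCR-amplified and sequenced on an Illumina NextSeq500. The binding signal of each hexamer is its read frequency for a factor divided by its frequency for the tag-only sample.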

ERG = target: T2, ERG (Homo sapiens, UniProt P11308 1-479)
T2 sequence: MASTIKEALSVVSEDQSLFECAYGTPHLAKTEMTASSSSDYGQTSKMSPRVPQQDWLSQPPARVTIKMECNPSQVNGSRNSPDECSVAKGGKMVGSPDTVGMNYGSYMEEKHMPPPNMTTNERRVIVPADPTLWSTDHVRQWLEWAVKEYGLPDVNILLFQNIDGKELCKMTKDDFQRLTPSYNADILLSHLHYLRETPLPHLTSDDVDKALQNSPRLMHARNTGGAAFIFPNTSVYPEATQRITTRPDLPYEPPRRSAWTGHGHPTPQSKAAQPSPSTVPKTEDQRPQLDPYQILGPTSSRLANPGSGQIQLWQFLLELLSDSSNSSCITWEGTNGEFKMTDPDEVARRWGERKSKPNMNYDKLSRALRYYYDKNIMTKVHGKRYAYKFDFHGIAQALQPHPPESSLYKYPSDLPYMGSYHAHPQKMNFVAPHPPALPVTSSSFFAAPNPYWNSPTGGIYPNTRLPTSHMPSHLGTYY
Summary of the method: as §1

EHF = target: T3, EHF (Homo sapiens, UniProt Q9NZC4 1-300)
T3 sequence: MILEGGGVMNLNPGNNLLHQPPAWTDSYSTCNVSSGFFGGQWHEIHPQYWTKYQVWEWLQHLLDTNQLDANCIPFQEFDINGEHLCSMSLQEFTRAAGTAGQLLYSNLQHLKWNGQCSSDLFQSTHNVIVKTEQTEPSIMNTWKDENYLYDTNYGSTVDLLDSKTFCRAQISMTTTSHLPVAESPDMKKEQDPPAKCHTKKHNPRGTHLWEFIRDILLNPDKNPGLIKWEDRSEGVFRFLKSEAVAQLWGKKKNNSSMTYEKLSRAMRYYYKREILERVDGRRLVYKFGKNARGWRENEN
Summary of the method: as §1

SPIB = SPIB (Homo sapiens, UniProt Q01892 1-262)
Chain of SPIB (Q01892 whole entry): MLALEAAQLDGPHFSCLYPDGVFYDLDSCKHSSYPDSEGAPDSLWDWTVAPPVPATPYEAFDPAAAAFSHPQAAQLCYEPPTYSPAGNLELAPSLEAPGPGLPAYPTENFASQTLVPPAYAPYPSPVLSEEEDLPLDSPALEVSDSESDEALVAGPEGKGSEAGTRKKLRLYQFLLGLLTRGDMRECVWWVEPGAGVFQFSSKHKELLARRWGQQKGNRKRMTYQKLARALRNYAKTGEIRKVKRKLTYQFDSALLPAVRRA
Summary of the method: as §1

ELK3 = target: T4, ELK3 (Homo sapiens, UniProt P41970 1-407)
T4 sequence: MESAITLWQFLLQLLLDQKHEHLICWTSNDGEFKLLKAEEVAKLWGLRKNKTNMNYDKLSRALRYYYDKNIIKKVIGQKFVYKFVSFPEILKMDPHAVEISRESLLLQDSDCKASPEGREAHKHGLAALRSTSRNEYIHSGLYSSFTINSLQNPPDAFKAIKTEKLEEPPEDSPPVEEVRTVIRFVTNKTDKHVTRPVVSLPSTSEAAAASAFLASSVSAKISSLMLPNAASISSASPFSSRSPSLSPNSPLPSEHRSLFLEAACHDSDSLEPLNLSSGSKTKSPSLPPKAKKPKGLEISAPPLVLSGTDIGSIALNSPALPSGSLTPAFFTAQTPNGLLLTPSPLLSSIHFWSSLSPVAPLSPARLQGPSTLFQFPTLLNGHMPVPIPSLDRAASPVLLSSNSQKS
Summary of the method: as §1

ETV5 = ETV5 (Homo sapiens, UniProt P41161 1-510)
Chain of ETV5 (P41161 whole entry): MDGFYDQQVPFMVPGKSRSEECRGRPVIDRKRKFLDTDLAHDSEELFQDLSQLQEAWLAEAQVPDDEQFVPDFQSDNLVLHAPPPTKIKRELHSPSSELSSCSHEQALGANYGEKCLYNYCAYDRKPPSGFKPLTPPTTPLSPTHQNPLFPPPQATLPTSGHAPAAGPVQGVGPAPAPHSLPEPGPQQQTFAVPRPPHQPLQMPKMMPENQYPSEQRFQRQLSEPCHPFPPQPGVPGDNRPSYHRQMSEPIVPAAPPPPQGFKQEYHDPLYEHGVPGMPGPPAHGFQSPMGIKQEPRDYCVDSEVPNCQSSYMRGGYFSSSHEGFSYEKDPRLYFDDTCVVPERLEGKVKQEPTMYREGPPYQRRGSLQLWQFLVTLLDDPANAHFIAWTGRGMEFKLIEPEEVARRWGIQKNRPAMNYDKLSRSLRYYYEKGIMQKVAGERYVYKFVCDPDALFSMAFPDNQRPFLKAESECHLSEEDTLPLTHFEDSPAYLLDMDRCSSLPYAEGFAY
Summary of the method: as §1

SPIC = target: T5, SPIC (Homo sapiens, UniProt Q8N5J4 1-248)
T5 sequence: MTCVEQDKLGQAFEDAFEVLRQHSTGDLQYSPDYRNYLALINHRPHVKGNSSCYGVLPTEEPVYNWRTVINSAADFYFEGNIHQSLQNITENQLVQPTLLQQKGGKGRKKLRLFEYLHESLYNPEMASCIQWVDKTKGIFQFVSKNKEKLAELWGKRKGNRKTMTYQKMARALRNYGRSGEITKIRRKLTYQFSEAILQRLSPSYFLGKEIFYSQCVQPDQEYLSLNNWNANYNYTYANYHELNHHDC
Summary of the method: as §1

ELF4 = ELF4 (Homo sapiens, UniProt Q99607 1-663)
Chain of ELF4 (Q99607 whole entry): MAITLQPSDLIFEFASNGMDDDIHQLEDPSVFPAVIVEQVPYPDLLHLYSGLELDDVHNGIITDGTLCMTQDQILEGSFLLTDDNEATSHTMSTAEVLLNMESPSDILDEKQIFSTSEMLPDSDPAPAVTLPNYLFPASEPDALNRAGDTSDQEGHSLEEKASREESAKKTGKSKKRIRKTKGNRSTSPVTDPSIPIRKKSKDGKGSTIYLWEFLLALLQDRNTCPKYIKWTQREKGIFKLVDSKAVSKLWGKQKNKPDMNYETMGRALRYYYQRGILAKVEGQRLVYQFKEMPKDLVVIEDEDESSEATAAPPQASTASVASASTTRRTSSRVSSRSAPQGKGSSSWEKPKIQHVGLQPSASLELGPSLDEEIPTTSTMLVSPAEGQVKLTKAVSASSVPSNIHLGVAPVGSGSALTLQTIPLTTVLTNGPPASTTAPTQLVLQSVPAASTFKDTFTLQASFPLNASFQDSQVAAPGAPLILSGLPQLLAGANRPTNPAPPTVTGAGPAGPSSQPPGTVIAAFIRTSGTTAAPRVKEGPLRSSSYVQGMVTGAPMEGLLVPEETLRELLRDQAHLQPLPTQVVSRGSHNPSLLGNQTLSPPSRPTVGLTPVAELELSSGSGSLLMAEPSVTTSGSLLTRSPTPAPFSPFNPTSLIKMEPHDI
Summary of the method: as §1

ELK4 = target: T6, ELK4 (Homo sapiens, UniProt P28324-2 1-405)
T6 sequence: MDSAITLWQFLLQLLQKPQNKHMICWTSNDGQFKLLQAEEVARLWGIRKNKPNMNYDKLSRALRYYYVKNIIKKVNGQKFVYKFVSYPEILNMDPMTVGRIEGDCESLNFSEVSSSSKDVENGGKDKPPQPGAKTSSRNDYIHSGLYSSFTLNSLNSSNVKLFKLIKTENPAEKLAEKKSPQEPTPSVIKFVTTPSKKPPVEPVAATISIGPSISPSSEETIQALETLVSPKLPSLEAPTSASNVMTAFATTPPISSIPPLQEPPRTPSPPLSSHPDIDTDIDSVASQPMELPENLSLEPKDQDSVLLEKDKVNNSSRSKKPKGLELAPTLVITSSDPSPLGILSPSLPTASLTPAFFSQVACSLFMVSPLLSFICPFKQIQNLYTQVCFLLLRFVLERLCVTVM
Summary of the method: as §1

ETV1 = ETV1 (Homo sapiens, UniProt P50549 1-477)
Chain of ETV1 (P50549 whole entry): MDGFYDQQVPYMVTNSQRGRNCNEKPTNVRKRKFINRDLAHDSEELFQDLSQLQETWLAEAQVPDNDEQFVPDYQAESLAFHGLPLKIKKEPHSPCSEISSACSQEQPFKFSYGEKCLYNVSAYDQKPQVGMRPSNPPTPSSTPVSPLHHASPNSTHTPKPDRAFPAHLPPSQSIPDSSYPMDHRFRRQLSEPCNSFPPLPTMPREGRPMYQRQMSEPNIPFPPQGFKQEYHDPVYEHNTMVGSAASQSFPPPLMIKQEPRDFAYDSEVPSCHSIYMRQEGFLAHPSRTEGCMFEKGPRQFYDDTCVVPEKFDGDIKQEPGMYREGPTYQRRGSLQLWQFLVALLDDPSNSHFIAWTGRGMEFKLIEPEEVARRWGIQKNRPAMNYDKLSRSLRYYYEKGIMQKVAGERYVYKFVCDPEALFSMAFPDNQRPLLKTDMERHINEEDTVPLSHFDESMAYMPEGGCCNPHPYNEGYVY
Summary of the method: as §1

ERF = target: T7, ERF (Homo sapiens, UniProt P50548 1-548)
T7 sequence: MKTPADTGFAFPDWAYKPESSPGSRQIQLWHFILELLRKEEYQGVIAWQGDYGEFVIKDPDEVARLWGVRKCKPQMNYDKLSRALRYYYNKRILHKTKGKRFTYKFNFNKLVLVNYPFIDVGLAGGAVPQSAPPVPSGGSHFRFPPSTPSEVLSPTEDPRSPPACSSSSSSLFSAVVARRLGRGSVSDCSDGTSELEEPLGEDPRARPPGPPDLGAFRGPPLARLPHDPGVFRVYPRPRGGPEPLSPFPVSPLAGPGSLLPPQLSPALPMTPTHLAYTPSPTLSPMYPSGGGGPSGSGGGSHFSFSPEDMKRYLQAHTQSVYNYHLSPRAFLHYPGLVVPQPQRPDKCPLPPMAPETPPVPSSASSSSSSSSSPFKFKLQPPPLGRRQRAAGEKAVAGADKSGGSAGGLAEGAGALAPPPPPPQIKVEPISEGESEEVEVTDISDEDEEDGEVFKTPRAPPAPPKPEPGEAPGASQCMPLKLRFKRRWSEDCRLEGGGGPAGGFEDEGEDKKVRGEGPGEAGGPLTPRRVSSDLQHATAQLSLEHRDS
Summary of the method: as §1

ETV3L = target: T8, ETV3L (Homo sapiens, UniProt Q6ZN32 1-361)
T8 sequence: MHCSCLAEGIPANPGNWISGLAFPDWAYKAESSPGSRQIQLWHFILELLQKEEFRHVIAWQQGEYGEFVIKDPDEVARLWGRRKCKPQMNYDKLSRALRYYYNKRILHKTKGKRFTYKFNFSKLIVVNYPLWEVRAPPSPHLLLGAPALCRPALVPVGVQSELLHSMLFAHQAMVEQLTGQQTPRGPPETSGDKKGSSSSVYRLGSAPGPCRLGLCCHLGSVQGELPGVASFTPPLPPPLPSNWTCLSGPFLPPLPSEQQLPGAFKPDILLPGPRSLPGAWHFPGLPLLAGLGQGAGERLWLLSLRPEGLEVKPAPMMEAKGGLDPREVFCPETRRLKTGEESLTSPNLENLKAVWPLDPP
Summary of the method: as §1

SPDEF = target: T9, SPDEF (Homo sapiens, UniProt O95238 1-335)
T9 sequence: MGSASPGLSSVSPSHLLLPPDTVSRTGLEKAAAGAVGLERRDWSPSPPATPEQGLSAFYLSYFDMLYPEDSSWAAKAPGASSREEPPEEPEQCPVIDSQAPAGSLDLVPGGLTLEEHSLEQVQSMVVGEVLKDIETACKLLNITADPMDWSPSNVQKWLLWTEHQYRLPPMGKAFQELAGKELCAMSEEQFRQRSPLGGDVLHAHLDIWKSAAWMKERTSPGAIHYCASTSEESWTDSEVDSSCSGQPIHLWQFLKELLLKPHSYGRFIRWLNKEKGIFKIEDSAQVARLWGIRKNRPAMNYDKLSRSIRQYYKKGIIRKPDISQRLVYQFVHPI
Summary of the method: as §1

ETV7 = target: T10, ETV7 (Homo sapiens, UniProt Q9Y603 1-341)
T10 sequence: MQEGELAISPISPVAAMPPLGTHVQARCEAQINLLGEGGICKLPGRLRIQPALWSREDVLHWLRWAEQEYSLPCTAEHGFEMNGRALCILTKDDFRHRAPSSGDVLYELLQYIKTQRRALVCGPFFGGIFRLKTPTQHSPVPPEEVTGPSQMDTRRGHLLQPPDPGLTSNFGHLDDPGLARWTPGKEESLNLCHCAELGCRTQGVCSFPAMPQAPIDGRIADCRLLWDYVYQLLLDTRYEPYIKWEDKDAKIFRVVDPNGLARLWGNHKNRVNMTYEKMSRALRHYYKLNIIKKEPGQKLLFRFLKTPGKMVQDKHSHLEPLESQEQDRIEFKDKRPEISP
Summary of the method: as §1

ETV3 = target: T11, ETV3 (Homo sapiens, UniProt P41162-2 1-143)
T11 sequence: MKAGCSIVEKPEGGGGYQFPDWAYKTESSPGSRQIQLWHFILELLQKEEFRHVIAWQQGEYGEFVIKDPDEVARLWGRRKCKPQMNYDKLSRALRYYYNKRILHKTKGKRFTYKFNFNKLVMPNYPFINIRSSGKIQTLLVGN
Summary of the method: as §1

ETV6 = ETV6 (Homo sapiens, UniProt P41212 1-452)
Chain of ETV6 (P41212 whole entry): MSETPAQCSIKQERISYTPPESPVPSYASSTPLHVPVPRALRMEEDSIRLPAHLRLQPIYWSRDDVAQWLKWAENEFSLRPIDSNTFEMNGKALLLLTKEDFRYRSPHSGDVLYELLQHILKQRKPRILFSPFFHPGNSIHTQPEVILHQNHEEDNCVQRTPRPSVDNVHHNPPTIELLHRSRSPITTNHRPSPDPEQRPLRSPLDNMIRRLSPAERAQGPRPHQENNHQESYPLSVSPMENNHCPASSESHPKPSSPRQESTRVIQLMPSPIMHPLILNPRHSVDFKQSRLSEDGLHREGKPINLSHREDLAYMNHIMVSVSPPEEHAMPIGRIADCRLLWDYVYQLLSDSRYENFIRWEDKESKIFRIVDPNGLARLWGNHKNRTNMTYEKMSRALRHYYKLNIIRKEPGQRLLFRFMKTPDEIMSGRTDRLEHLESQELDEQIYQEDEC
Summary of the method: as §1

CAATGT
binding signal (ELK1): 1.06 fold enrichment (6-mer frequency, TF over GST control) | binding signal (ERG): 1.02 fold enrichment (6-mer frequency, TF over GST control) | binding signal (EHF): 1.05 fold enrichment (6-mer frequency, TF over GST control) | binding signal (SPIB): 1.04 fold enrichment (6-mer frequency, TF over GST control) | binding signal (ELK3): 1.01 fold enrichment (6-mer frequency, TF over GST control) | binding signal (ETV5): 1.02 fold enrichment (6-mer frequency, TF over GST control) | binding signal (SPIC): 1.13 fold enrichment (6-mer frequency, TF over GST control) | binding signal (ELF4): 1.06 fold enrichment (6-mer frequency, TF over GST control) | binding signal (ELK4): 1.1 fold enrichment (6-mer frequency, TF over GST control) | binding signal (ETV1): 1.07 fold enrichment (6-mer frequency, TF over GST control) | binding signal (ERF): 1.05 fold enrichment (6-mer frequency, TF over GST control) | binding signal (ETV3L): 1.03 fold enrichment (6-mer frequency, TF over GST control) | binding signal (SPDEF): 1.07 fold enrichment (6-mer frequency, TF over GST control) | binding signal (ETV7): 1.09 fold enrichment (6-mer frequency, TF over GST control) | binding signal (ETV3): 1.03 fold enrichment (6-mer frequency, TF over GST control) | binding signal (ETV6): 1.05 fold enrichment (6-mer frequency, TF over GST control)
